Bioassay records (PubChem BioAssay)
An excerpt weighted towards active compounds, which were near 19% of everything screened.
DT40 TDP1 CPT: growth inhibition of DT40 Tdp1-/-;hTDP1 cells with camptothecin (screen for TDP1 inhibitors); chicken DT40 Tdp1-/-;hTDP1 cells + 20 nM CPT, ATP luminescence, 48 h; Potency, µM (doses to about 46.2 µM), for the others: at the highest dose activity change, negative = growth inhibition, usual class: inhibitors; actives 12% (n = 420,000); AID 686979; further: potency means the concentration at half of the fitted maximal effect; on the % scale 0 is the no-effect control and ±100 the full control effect; nearly all actives have a fitted effect of over 55% in size
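Chicken DT40 Tdp1-/- cells stably complemented with human TDP1 were seeded at 400 cells/well in medium containing 20 nM camptothecin, exposed to pin-transferred compounds, and grown at 37 °C for at least 48 hr. Viability was read as ATP luminescence.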
HepG2 viability: kills HepG2 cells in TGF-b inhibitor counter-screen | HepG2 CAGA-GFP viability, ATP luminescence, 18 h | Potency, µM (doses to about 46.1 µM), for the others: at the top dose activity change, negative = cytotoxicity, usual class: cytotoxic | actives 0.76% (n = 410,000); further: potency means the concentration at half of the fitted maximal effect
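CellTiter-Glo luminescence gave cytotoxicity after 18 hours at 37 degrees C. The cells were HepG2 CAGA-GFP in 1% FBS DMEM, stimulated with 500 pg/mL TGF-beta after compound addition. %Activity was normalised to no-cell wells (complete cell-killing) and DMSO (no toxicity), and curves were fitted and classified.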
TDP1 block: inhibitors of human tyrosyl-DNA phosphodiesterase TDP1; Q9NUW8; recombinant TDP1, AlphaScreen DNA substrate cleavage; Potency, µM (titrated, usually from 130 µM), for the others: at the highest dose activity change, negative = inhibition, hits mostly inhibitors; actives 0.28% (n = 350,000); AID 485290; further: potency means the concentration at half of the fitted maximal effect; on the % scale 0 is the no-effect control and ±100 the full control effect; nearly all actives have a fitted effect of over 40% in size
Target sequence (Q9NUW8 whole entry, looked up): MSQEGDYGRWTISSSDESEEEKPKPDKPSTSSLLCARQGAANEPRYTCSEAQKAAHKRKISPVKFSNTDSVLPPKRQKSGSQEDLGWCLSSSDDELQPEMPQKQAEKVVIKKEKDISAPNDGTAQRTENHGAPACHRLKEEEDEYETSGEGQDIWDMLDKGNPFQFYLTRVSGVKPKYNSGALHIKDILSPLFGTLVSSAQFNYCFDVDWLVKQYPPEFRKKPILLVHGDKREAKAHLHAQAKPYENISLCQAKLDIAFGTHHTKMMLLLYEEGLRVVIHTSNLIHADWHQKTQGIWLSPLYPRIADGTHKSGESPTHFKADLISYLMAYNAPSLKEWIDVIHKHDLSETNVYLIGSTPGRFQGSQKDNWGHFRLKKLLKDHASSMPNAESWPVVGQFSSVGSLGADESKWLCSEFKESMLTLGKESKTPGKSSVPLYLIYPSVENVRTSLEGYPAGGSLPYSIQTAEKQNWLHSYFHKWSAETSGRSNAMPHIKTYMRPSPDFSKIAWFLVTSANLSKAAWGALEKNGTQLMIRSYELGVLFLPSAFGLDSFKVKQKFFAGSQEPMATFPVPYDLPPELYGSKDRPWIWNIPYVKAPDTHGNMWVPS
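Recombinant E. coli-expressed Tdp1 (1 nM) preincubated with compound 15 min at RT, then 5'-biotin/3'-phosphotyrosine-FITC DNA substrate (15 nM) added for 5 min. AlphaScreen beads (10 ug/ml) added, 10 min RT; tyrosine-FITC cleavage read as signal loss.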
TGFb SMAD3 inh: inhibitors of TGF-b signaling. HepG2 CAGA-GFP TGF-b/SMAD3 reporter, GFP fluorescence, 18 h; TGF-beta stimulated, 500 pg/mL final. Potency, µM (doses to about 46.1 µM), without a hit: at the highest dose activity, negative = inhibition, most hits filed as inhibitors. actives 1.2% (n = 410,000). AID 588855; further: potency means the concentration at half of the fitted maximal effect; on the % scale 0 is the no-effect control and ±100 the full control effect; nearly all actives have a fitted effect of over 65% in size
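Per well, imaged GFP fluorescence of HEPG2 CAGA-GFP cells gives the signal; cells get compound, then TGF-beta (500 pg/mL final), 18 h at 37 degrees C; %Activity versus -TGF-beta and +DMSO controls.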
TDP1 cell noCPT: qHTS for Inhibitors of human tyrosyl-DNA phosphodiesterase 1 (TDP1): qHTS in cells in absence of CPT | DT40 Tdp1-/- hTDP1 cells, no CPT, ATP luminescence, 48 h | Potency, µM (doses to about 46.2 µM), without a hit: at the highest dose activity change, negative = growth inhibition, actives largely listed as inhibitors | actives 15% (n = 420,000); further: potency means the concentration at half of the fitted maximal effect; on the % scale 0 is the no-effect control and ±100 the full control effect; nearly all actives have a fitted effect of over 55% in size
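Readout: luminescence from CellTiter-Glo after 30 min in the dark at RT. Cells: DT40 Tdp1-/- with stable hTDP1, 400/well. Exposure: compounds alone, ≥48 hr, 37 °C.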
IL-1B inflam inh: blocks inflammasome-driven IL-1 beta release | THP-1 LPS/ATP IL-1B secretion, AlphaLISA, 16 h; hits give low values | activity change, % at 57.5 µM | actives 4.7% (n = 360,000) | AID 743279; in the data active means activity change below about -50%; inconclusive means mostly about -30% to -49%; further: on the % scale 0 is the no-effect control and ±100 the full control effect
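Secreted IL-1B measured by AlphaLISA bead assay after 16 h compound exposure of THP-1 cells; compounds (final up to 57.5 uM) added 1 h before LPS (250 ng/mL) and ATP (1.25 mM) stimulation; lower signal means less secretion.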
Active calls of the source: *; [ ] = another dose, or the depositor's remark. Unless noted, the call rests on the fitted dose curve; in most records, active means well fitted curve in the direction sought with a large enough effect; inconclusive means small, poorly fitted or top-dose-only effect, or another doubt; inactive means no such curve, though single readings can be large; an effect the other way counts as inactive or inconclusive.

Screening CC/C(=N\NC(=O)c1cc(C)oc1C)c1ccc(OC(F)F)cc1 returned DT40 TDP1 CPT inconclusive, HepG2 viability -34%, TGFb SMAD3 inh -13%, TDP1 cell noCPT inconclusive and IL-1B inflam inh 18.
For COc1ccc(NC(=O)CSc2nc3[nH]ncc3c(=O)[nH]2)cc1OC the results were DT40 TDP1 CPT -8%, HepG2 viability 5%, TDP1 block -7%, TGFb SMAD3 inh 7%, TDP1 cell noCPT -3% and IL-1B inflam inh 19.
CC(=O)NC(Cc1ccc(C(C)C)cc1)C(=O)NC1CCN(C(=O)c2cccc(C)c2)CC1 (configuration not stated) was read as DT40 TDP1 CPT inconclusive, HepG2 viability -5%, TDP1 block 5%, TGFb SMAD3 inh 4%, TDP1 cell noCPT inconclusive and IL-1B inflam inh 13.
`Cc1ccc(Nc2cc(C)nc3nncn23)c(C)c1` gave DT40 TDP1 CPT inconclusive, HepG2 viability -16%, TDP1 block 2%, TGFb SMAD3 inh inconclusive and TDP1 cell noCPT inconclusive.
For Cc1cc(-c2ccnc(-n3ncc(C(=O)N(C)Cc4nccs4)c3C)n2)c(C)s1 the results were DT40 TDP1 CPT -3%[9.04 µM] and TDP1 cell noCPT inconclusive.
Screening COc1ccc(S(=O)(=O)N(Cc2nc(-c3ccccc3)no2)C2CCCCC2)cc1 returned DT40 TDP1 CPT 16µM*, HepG2 viability -20%, TDP1 block -4%, TGFb SMAD3 inh -13% and TDP1 cell noCPT 9.2µM*.
For Cc1cccc(CSCc2ccc(C(=O)NC(C)C)o2)c1 the results were DT40 TDP1 CPT inconclusive, HepG2 viability 3%, TGFb SMAD3 inh -4%, TDP1 cell noCPT inconclusive and IL-1B inflam inh 0.
COc1ccc(NC(C)=O)cc1NC(=O)CSc1nc2ncccc2[nH]1 was read as DT40 TDP1 CPT 13µM*, HepG2 viability -21%, TDP1 block 4%, TGFb SMAD3 inh 18%, TDP1 cell noCPT 18µM* and IL-1B inflam inh -1.
Screening CCOC(=O)Cn1c(CN2CCc3ccccc3C2)nc2c1c(=O)n(C)c(=O)n2C returned DT40 TDP1 CPT 4.1µM*, HepG2 viability -20%, TDP1 block 1%, TGFb SMAD3 inh inconclusive, TDP1 cell noCPT 4.6µM* and IL-1B inflam inh 40.
Screening CCCCOc1cccc(NC(=O)CSc2nnc(C)s2)c1 returned DT40 TDP1 CPT -14%, HepG2 viability -31%, TDP1 block 5%[12.3 µM], TGFb SMAD3 inh -11% and TDP1 cell noCPT -18%.
`CCOC(=O)c1ccccc1NC(=O)c1ccc(Cl)c(S(=O)(=O)N2CCOCC2)c1` gave DT40 TDP1 CPT inconclusive, HepG2 viability -16%, TGFb SMAD3 inh 4%, TDP1 cell noCPT 16µM* and IL-1B inflam inh -21.
Screening CC1(C(=O)NCc2ccccc2)Cc2c(-c3cccc(C(F)(F)F)c3)ccnc2O1 (configuration not stated) returned DT40 TDP1 CPT 3.7µM*, HepG2 viability -3%, TGFb SMAD3 inh inconclusive, TDP1 cell noCPT 5.8µM* and IL-1B inflam inh 68.
CCCOc1ccc(Oc2nc(NC)nc(N3CCOCC3)n2)nn1 was read as DT40 TDP1 CPT inconclusive, HepG2 viability -10%, TDP1 block 5%, TGFb SMAD3 inh -9% and TDP1 cell noCPT -10%.
Screening Cc1ccnc(NC(=O)c2ccc(S(=O)(=O)N3CCCCCC3)cc2)c1 returned DT40 TDP1 CPT -23%, HepG2 viability 2.2µM*, TDP1 block 3%, TGFb SMAD3 inh -23%, TDP1 cell noCPT inconclusive and IL-1B inflam inh -13.
